The entries come from a sample that favours hits as a whole.
KDM4E inh = qHTS Assay for Inhibitors of Human Jumonji Domain Containing 2E (JMJD2E); 230,000 tested, 1.6% active; AID 2147, 2009; JMJD2E catalytic domain, FDH-coupled NADH fluorescence (FDH is formaldehyde dehydrogenase); Potency, µM (series often up to 57.1 µM), most hits filed as inhibitors; active = well fitted inhibition curve with a large enough effect, not every such curve was filed as active; inconclusive = small, poorly fitted or top-dose-only effect, or another doubt; inactive = no such curve, though single readings can be large or run the other way; also: nearly all actives have a fitted effect of over 50% in size
APE1 inh = qHTS Assay for Inhibitors of the Human Apurinic/apyrimidinic Endonuclease 1 (APE1); DNA repair nuclease/redox regulator APEX1 (Homo sapiens), P27695; recombinant APE1, TAMRA/BHQ-2 abasic DNA cleavage fluorescence; Potency, µM (doses to about 65.8 µM), most hits filed as inhibitors; 350,000 tested, 0.35% active; also: nearly all actives have a fitted effect of over 55% in size
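Compound pre-exposure to 0.75 nM APE1, 15 min at ambient temperature. Reaction initiated with 50 nM TAMRA/BHQ-2 THF substrate, read immediately in kinetic mode, 525 nm excitation, 598 nm emission.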
L3MBTL1 inh = qHTS Assay for the Inhibitors of L3MBTL1; AlphaScreen L3MBTL1–H3K9me1 peptide binding; 230,000 tested, 0.66% active; Lethal(3)malignant brain tumor-like protein 1 (Homo sapiens), Q9Y468; Potency, µM (doses to about 57.1 µM), most hits filed as inhibitors; also: nearly all actives have a fitted effect of over 60% in size
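First, the protein-peptide complex forms for 30 min at room temperature (L3MBTL1 50 nM, biotinylated H3K9me1 peptide 75 nM). Next, compounds are pin-transferred and incubated 30 min. Finally, AlphaScreen beads are added and read after 30 min.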
TDP1 inh = qHTS Assay for Inhibitors of Tyrosyl-DNA Phosphodiesterase (TDP1). Tyrosyl-DNA phosphodiesterase 1 (Homo sapiens), Q9NUW8. recombinant TDP1, AlphaScreen DNA substrate cleavage. Potency, µM (titrated, usually from 130 µM), usual class: inhibitors. 350,000 tested, 0.28% active. AID 485290, 2010; also: nearly all actives have a fitted effect of over 40% in size
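Recombinant human Tdp1 (E. coli-expressed, 1 nM final) preincubated with compounds 15 min at room temperature, then 5'-biotin/3'-phosphotyrosine-FITC DNA substrate (15 nM final) added for 5 min. AlphaScreen beads (10 ug/ml final) added 10 min; cleavage lowers signal.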
BLM inh = qHTS Assay for Inhibitors of Bloom's syndrome helicase (BLM). AID 2528, 2010. recombinant BLM DNA unwinding, fluorescence dequenching. Potency, µM (doses to about 56.1 µM), actives largely listed as inhibitors. 350,000 tested, 0.2% active; also: nearly all actives have a fitted effect of over 35% in size
RECQ1 inh = qHTS Assay for Inhibitors of RecQ-Like Dna Helicase 1 (RECQ1). RECQ1 DNA unwinding, red fluorescence kinetic read. ATP-dependent DNA helicase Q1 (Homo sapiens), P46063. Potency, µM (highest dose often 57.3 µM), hits mostly inhibitors. 240,000 tested, 0.54% active; also: nearly all actives have a fitted effect of over 30% in size
Target sequence (P46063 whole entry, looked up): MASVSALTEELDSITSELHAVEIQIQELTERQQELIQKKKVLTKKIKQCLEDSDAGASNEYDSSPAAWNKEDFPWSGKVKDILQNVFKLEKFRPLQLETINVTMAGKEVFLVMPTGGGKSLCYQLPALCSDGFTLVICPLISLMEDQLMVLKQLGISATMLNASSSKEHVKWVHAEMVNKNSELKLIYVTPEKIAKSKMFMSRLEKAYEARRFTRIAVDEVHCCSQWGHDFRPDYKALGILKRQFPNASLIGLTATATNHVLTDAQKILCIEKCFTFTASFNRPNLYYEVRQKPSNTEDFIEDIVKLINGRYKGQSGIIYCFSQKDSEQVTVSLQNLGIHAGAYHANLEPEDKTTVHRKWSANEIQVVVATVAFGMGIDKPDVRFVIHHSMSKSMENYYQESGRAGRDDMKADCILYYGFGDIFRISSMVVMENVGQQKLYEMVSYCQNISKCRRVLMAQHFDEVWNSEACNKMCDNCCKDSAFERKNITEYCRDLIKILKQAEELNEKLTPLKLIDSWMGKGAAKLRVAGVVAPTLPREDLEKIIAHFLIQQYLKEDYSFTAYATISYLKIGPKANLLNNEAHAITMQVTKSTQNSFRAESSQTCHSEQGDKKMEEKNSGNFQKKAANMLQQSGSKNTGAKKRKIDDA
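RECQ1T1 50 nM; forked duplex (20 bp + 30-nt ss tails) 200 nM, ATP 2 mM final; pH 8.0, 2 mM MgCl2, 2.5 ug/ml poly(dI-dC); 15 min compound preincubation; discontinuous kinetic read over 2 h at RT.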
A number is an active result. Unless noted, calls follow the shape of the dose curve; as a rule, active = well fitted curve in the direction sought with a large enough effect; inconclusive = small, poorly fitted or top-dose-only effect, or another doubt; inactive = no such curve, though single readings can be large; an effect the other way counts as inactive or inconclusive.

NS(=O)(=O)c1ccc(N/N=C2/CCCCC2C2CCCCC2)c([N+](=O)[O-])c1 (centres undefined) was read as KDM4E inh inactive, APE1 inh inactive, L3MBTL1 inh inconclusive, TDP1 inh inactive, BLM inh inactive and RECQ1 inh 2µM.
For COc1ccccc1-c1nccc(NC2CCNCC2)n1 the results were APE1 inh inactive, BLM inh inactive and RECQ1 inh inactive.
Screening CCOC(=O)c1ccc(NC(=O)Cn2nc(C)c3nn(-c4ccc(Cl)cc4)c(C)c3c2=O)cc1 returned TDP1 inh inactive and BLM inh inactive.
For CCCCCCCCOc1ccc(C(=O)O)cc1 the results were APE1 inh inactive, L3MBTL1 inh inactive, TDP1 inh inactive and RECQ1 inh inactive.
Screening CC1CCN(C2=NN3C(=N)/C(=C\c4ccc(OC(=O)c5ccco5)cc4)C(=O)N=C3S2)CC1 returned APE1 inh inconclusive, L3MBTL1 inh inactive and BLM inh inactive.
CCN(CC)c1ccc(NC2CC(=O)N(CCc3ccc(OC)cc3)C2=O)cc1 (centres undefined) was read as KDM4E inh 13µM, APE1 inh inactive, TDP1 inh inactive, BLM inh inactive and RECQ1 inh inconclusive.
`CC(=O)N(C1=C(N2CCOCC2)C(=O)c2ccccc2C1=O)c1ccc(C(=O)O)cc1` gave KDM4E inh 10µM, APE1 inh inactive, L3MBTL1 inh inactive, TDP1 inh inactive, BLM inh inactive and RECQ1 inh inactive.
CC1=NN(c2ccccc2)C(=O)/C1=C\c1ccc(Oc2ccc([N+](=O)[O-])cc2[N+](=O)[O-])cc1 was read as KDM4E inh 6.3µM, APE1 inh inactive, L3MBTL1 inh inconclusive, TDP1 inh inactive, BLM inh inactive and RECQ1 inh inactive.
For CC(=O)O[C@]1(C(C)=O)CC[C@H]2C3C=C(Cl)C4=CC(=O)[C@@H]5C[C@H]5[C@]4(C)C3CC[C@@]21C (some centres undefined) the results were KDM4E inh inactive, APE1 inh inactive, TDP1 inh inactive and RECQ1 inh inactive.
Screening Cc1ncc(CO)c(/C=N/Nc2ccc(C(F)(F)F)cn2)c1O returned APE1 inh inactive, TDP1 inh inactive and BLM inh inactive.
Screening Cc1ccc(C2CC(=O)NC(SCc3ccccc3)=C2C#N)o1 (centres undefined) returned KDM4E inh inactive, APE1 inh inactive, L3MBTL1 inh 18µM, TDP1 inh inactive, BLM inh inactive and RECQ1 inh inactive.
Cc1ccc(C)c(NC(=O)Cn2ncc3c([nH]c4ccccc43)c2=O)c1 was read as TDP1 inh inactive and BLM inh inactive.
Screening O=C(NCc1ccc(Cl)cc1)C1CCN(S(=O)(=O)c2cc([N+](=O)[O-])ccc2Cl)CC1 returned KDM4E inh inactive, APE1 inh inactive, L3MBTL1 inh inactive, TDP1 inh inactive, BLM inh inactive and RECQ1 inh inactive.
c1cncc(-c2nc(-c3ccc4c(c3)OCCO4)cs2)c1 was read as APE1 inh inactive and BLM inh inactive.
O=[N+]([O-])c1cc(CN2CCN(c3ccccc3)CC2)c(O)c2ncccc12 was read as KDM4E inh inactive, APE1 inh inactive, L3MBTL1 inh 4µM, TDP1 inh inactive, BLM inh inactive and RECQ1 inh inactive.
Clc1ccc(-c2cnnc(-c3ccccn3)n2)cc1 was read as APE1 inh inactive, L3MBTL1 inh 3.2µM and TDP1 inh inactive.
`Nc1nc(Nc2cc(F)cc(F)c2)nc(NC2CCCC2)n1` gave TDP1 inh inactive.
Screening O=C(C[C@@H]1C/C=C\C[C@H](Cc2ccc(F)cc2)C(=O)OC[C@@H](Cc2c[nH]c3ccccc23)NC1=O)NCCO returned APE1 inh 12µM, L3MBTL1 inh inactive and TDP1 inh inactive.
For Cc1nn(-c2ccccc2)c(-n2cccc2)c1C(=O)NCCCN1CCN(c2ccccc2F)CC1 the results were TDP1 inh inactive and BLM inh inactive.
